Where “and” joins values, the source holds several entries; their conditions need not be identical. Identical values can stand only once. The panel holds about 83,000 compounds, 20% with a hit somewhere; the sample as a whole holds those more often.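 Activity criterion: percent growth below 10, measured after cells in 96-well plates were exposed to a single compound concentration for 48 hours.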 Unmarked numbers belong to inactive results. Calls of active or inactive are those of the source.
Test system: TK-10 renal
Experiment: NCI-60 one-dose screen, 48 h (100 = growth as untreated, 0 = no growth, -100 = all killed)
Details: 10 µM

| Structure (SMILES) | growth |
| --- | --- |
| CC[C@@]1(O)C[C@H](OC2CC(N(C)C)C(O)C(C)O2)c2c(O)c3c(c(O)c2[C@H]1OC1CC(N(C)C)C(O)C(C)O1)C(=O)c1cccc(O)c1C3=O (stereo partly drawn) | -24.9% (active) |
| COC1CC(CC2CCC(C)C(C(C)C(=O)O)O2)OC2(OC(C)(C3CCC(C)(C4OC(C5OC(O)(CO)C(C)CC5C)CC4C)O3)CC2C)C1C (stereo not drawn) | 4.27% (active) |
| CCC(=O)OC1CCn2c1nc1c2C(=O)C(C)=C(N2CC2)C1=O (stereo not drawn) | -5.86% (active) |
| CO[C@H](/C(C)=C/C=C/C(C)=C/c1coc(C)n1)[C@H](C)[C@H]1C[C@@H](O)[C@@]2(C)O[C@H]2/C=C/[C@@H](C)[C@@H]2C[C@@H](CC(=O)O2)C[C@H]2O[C@@H]2C(=O)O1 | 37.2% |
| CC1=C(CO)C2=C(C)C3(CC3)[C@@](C)(O)C(=O)C2=C1 | -23.3% (active) |
| COC1=C(C)C(=O)C2=C(C1=O)C(CO)N1C(C#N)C3CC4C(C1C2N1CCOC41)N3C (stereo not drawn) | -28.8% (active) |
| CC[n+]1c(-c2ccccc2)c2cc(N)ccc2c2ccc(N)cc21 | 42% |
| CN1CCN(c2ccc([N+](=O)[O-])c3no[n+]([O-])c23)CC1 | -95.4% (active) |
| COc1cccc2c1cc([N+](=O)[O-])c1c(C(=O)O)cc3c(c12)OCO3 | 30.8% and 99.6% |
| CCOC(=O)C(NC(=O)C(Cc1ccc(N(CCCl)CCCl)cc1)NC(C)=O)C(C)C (stereo not drawn) | 95.5% |
| C[C@]12CC[C@H](O)CC1=CC[C@@H]1[C@@H]2CC[C@]2(C)C(=O)CC[C@@H]12 | 96.2% |
| NCCc1ccc(OCc2ccccc2)c(OCc2ccccc2)c1 | 107% |
| S=C(SSC(=S)N1CCCCC1)N1CCCCC1 | 109% |
| Oc1cccc2cccnc12 | 113% and 98.5% and 104% |
| COc1ccccc1/C=C(/C)[N+](=O)[O-] | 75.2% and 95% |
| CC1=C2C(=O)[C@H]3[C@@H](CC=C4C[C@@H](O)CC[C@@]43C)[C@@H]2CC[C@]12O[C@@H]1C[C@H](C)CN[C@H]1[C@H]2C | 108% |
| Cc1cc(N=Nc2ccccc2C)ccc1N | 124% |
| COc1ccc(OC)c(/C=C/[N+](=O)[O-])c1 | -31.9% (active) |
| CC[C@](O)(C(=O)O)c1cc2n(c(=O)c1CO)Cc1cc3ccccc3nc1-2 | 6.69% (active) |
| CC[C@@]1(O)C(=O)OCc2c1cc1n(c2=O)Cc2cc3ccccc3nc2-1 | -8.5% (active) |
| Oc1cc[c]([Hg][Cl])cc1 | 110% |
| CCC1(O)CC(OC2CC(N(C)C)C(OC3CC4OC5CC(=O)C(C)OC5OC4C(C)O3)C(C)O2)c2c(cc3c(c2O)C(=O)c2c(O)ccc(O)c2C3=O)C1C(=O)OC (stereo not drawn) | -28.7% (active) |
| O=C1c2ccccc2C(=O)C(Cl)C1Cl (stereo not drawn) | -97.4% (active) |
| Cc1ccc(C(=O)OC(C(=O)O)C(OC(=O)c2ccc(C)cc2)C(=O)O)cc1 (stereo not drawn) (tested in a mixture with another compound) | 93.2% |
| CC(=O)O[C@H]1C[C@@H]2OC3C=C(C)CCC3(C)[C@@]1(C)[C@@]21CO1 (stereo partly drawn) | -18.9% (active) and -20.4% (active) |
| CC[C@@]1(O)C[C@H](OC2CC(N(C)C)C(OC3CC(O)C(OC4CCC(=O)C(C)O4)C(C)O3)C(C)O2)c2c(cc3c(c2O)C(=O)c2c(O)ccc(O)c2C3=O)[C@H]1C(=O)OC (stereo partly drawn) | 6.04% (active) |
| C[C@H]1CCC/C=C/[C@@H]2C[C@H](O)C[C@H]2[C@H](O)/C=C/C(=O)O1 | -31.1% (active) |

Same assay, conditions: 100 µM

| Structure (SMILES) | growth |
| --- | --- |
| COc1cccc2c1cc([N+](=O)[O-])c1c(C(=O)O)cc3c(c12)OCO3 | -10.4% (active) and -42.6% (active) |
| S=C(SSC(=S)N1CCCCC1)N1CCCCC1 | -61.8% (active) |
| CC1CCC2(NC1)OC1CC3C4CCC5CC(OC6OC(CO)C(OC7OC(CO)C(O)C(OC8OCC(O)C(O)C8O)C7OC7OC(CO)C(O)C(O)C7O)C(O)C6O)CCC5(C)C4CCC3(C)C1C2C (stereo not drawn) | -97.4% (active) and -87.3% (active) |

Test system: ACHN renal
Experiment: as above
Details: 10 µM unless noted

| Structure (SMILES) | growth |
| --- | --- |
| CC[C@@]1(O)C[C@H](OC2CC(N(C)C)C(O)C(C)O2)c2c(O)c3c(c(O)c2[C@H]1OC1CC(N(C)C)C(O)C(C)O1)C(=O)c1cccc(O)c1C3=O (stereo partly drawn) | -31% (active) |
| COC1CC(CC2CCC(C)C(C(C)C(=O)O)O2)OC2(OC(C)(C3CCC(C)(C4OC(C5OC(O)(CO)C(C)CC5C)CC4C)O3)CC2C)C1C (stereo not drawn) | 16.2% |
| CCC(=O)OC1CCn2c1nc1c2C(=O)C(C)=C(N2CC2)C1=O (stereo not drawn) | -25.3% (active) |
| CO[C@H](/C(C)=C/C=C/C(C)=C/c1coc(C)n1)[C@H](C)[C@H]1C[C@@H](O)[C@@]2(C)O[C@H]2/C=C/[C@@H](C)[C@@H]2C[C@@H](CC(=O)O2)C[C@H]2O[C@@H]2C(=O)O1 | -10.3% (active) |
| CC1=C(CO)C2=C(C)C3(CC3)[C@@](C)(O)C(=O)C2=C1 | -16.4% (active) |
| COC1=C(C)C(=O)C2=C(C1=O)C(CO)N1C(C#N)C3CC4C(C1C2N1CCOC41)N3C (stereo not drawn) | -9.01% (active) |
| CC[n+]1c(-c2ccccc2)c2cc(N)ccc2c2ccc(N)cc21 | 54.4% |
| CN1CCN(c2ccc([N+](=O)[O-])c3no[n+]([O-])c23)CC1 | -84% (active) |
| COc1cccc2c1cc([N+](=O)[O-])c1c(C(=O)O)cc3c(c12)OCO3 | 39.1% and 96.1% |
| CCOC(=O)C(NC(=O)C(Cc1ccc(N(CCCl)CCCl)cc1)NC(C)=O)C(C)C (stereo not drawn) | 42.7% |
| C[C@]12CC[C@H](O)CC1=CC[C@@H]1[C@@H]2CC[C@]2(C)C(=O)CC[C@@H]12 | 108% |
| NCCc1ccc(OCc2ccccc2)c(OCc2ccccc2)c1 | 71.1% |
| Oc1cccc2cccnc12 | 83.5% and 117% and 96% |
| COc1ccccc1/C=C(/C)[N+](=O)[O-] | 71.1% and 107% |
| CC1=C2C(=O)[C@H]3[C@@H](CC=C4C[C@@H](O)CC[C@@]43C)[C@@H]2CC[C@]12O[C@@H]1C[C@H](C)CN[C@H]1[C@H]2C | 108% |
| Cc1cc(N=Nc2ccccc2C)ccc1N | 85.3% |
| COc1ccc(OC)c(/C=C/[N+](=O)[O-])c1 | -67.9% (active) |
| CC[C@](O)(C(=O)O)c1cc2n(c(=O)c1CO)Cc1cc3ccccc3nc1-2 | -57.1% (active) |
| Cc1c(N)nc([C@H](CC(N)=O)NC[C@H](N)C(N)=O)nc1C(=O)N[C@H](C(=O)N[C@H](C)[C@@H](O)[C@H](C)C(=O)N[C@H](C(=O)NCCc1nc(-c2nc(C(=O)NCCC[S+](C)C)cs2)cs1)[C@@H](C)O)C(OC1OC(CO)C(O)C(O)C1OC1OC(CO)C(O)C(OC(N)=O)C1O)c1cnc[nH]1 (stereo partly drawn) | -6.04% [2.5 µM] (active) |
| CC[C@@]1(O)C(=O)OCc2c1cc1n(c2=O)Cc2cc3ccccc3nc2-1 | -72.6% (active) |
| Oc1cc[c]([Hg][Cl])cc1 | 99% |
| CCC1(O)CC(OC2CC(N(C)C)C(OC3CC4OC5CC(=O)C(C)OC5OC4C(C)O3)C(C)O2)c2c(cc3c(c2O)C(=O)c2c(O)ccc(O)c2C3=O)C1C(=O)OC (stereo not drawn) | -17.6% (active) |
| O=C1c2ccccc2C(=O)C(Cl)C1Cl (stereo not drawn) | -100% (active) |
| Cc1ccc(C(=O)OC(C(=O)O)C(OC(=O)c2ccc(C)cc2)C(=O)O)cc1 (stereo not drawn) (tested in a mixture with another compound) | 66% |
| CCCCCCCCCCCC1CCCC(C)N1 (stereo not drawn) | 77.8% |
| CC(=O)O[C@H]1C[C@@H]2OC3C=C(C)CCC3(C)[C@@]1(C)[C@@]21CO1 (stereo partly drawn) | -34.8% (active) and -29.9% (active) |
| CC[C@@]1(O)C[C@H](OC2CC(N(C)C)C(OC3CC(O)C(OC4CCC(=O)C(C)O4)C(C)O3)C(C)O2)c2c(cc3c(c2O)C(=O)c2c(O)ccc(O)c2C3=O)[C@H]1C(=O)OC (stereo partly drawn) | -86.9% (active) |
| C[C@H]1CCC/C=C/[C@@H]2C[C@H](O)C[C@H]2[C@H](O)/C=C/C(=O)O1 | 1.27% (active) |

Source: PubChem BioAssay (NCI)
